Measurements taken from PubChem BioAssay AID485367 (National Center for Advancing Translational Sciences (NCATS), 2010).
Values joined by “and” are separate entries in the source; they are usually repeats but may differ in a detail not shown here. Equal entries are not always repeated. The whole screen tested about 330,000 compounds, of which about 560 (0.17%) were called active. Roughly 1% stayed inconclusive and do not appear here. Calls come from the whole dose curve; as a rule, active = well fitted inhibition curve with a large enough effect; inconclusive = small, poorly fitted or top-dose-only effect, or effect the other way; inactive = flat fitted curve, though single readings scatter. The list comes from a sample in which actives are over-represented; it also holds similar structures and randomly drawn compounds.

Target: ATP-dependent 6-phosphofructokinase (Trypanosoma brucei brucei) (UniProt O15648)
Sequence (O15648 whole entry, looked up): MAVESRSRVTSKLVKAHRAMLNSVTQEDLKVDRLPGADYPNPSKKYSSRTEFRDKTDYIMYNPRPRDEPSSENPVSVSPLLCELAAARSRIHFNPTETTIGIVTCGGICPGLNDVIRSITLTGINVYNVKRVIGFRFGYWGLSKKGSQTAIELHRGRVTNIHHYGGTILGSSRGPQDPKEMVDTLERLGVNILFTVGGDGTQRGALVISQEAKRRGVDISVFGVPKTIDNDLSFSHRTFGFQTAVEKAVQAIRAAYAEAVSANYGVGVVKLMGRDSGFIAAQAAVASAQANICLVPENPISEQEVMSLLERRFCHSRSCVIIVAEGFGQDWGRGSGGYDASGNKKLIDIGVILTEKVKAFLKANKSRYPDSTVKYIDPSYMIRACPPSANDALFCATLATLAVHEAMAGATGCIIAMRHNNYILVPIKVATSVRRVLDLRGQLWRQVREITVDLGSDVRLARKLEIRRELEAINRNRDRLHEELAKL
Assay: qHTS Assay to Find Inhibitors of T. brucei phosphofructokinase; note: nearly all actives have a fitted effect of over 60% in size;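 for activity, negative = inhibition: 0% = uninhibited 1x PFK enzyme wells and -100% = no-enzyme wells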
Details: T. brucei PFK, ADP-Glo luminescence; series mostly up to 57.5 µM; activity, negative = inhibition: at the top concentration
In short: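 In TEA buffer at pH 8.0 with 5 mM MgCl2, enzyme (1.25 nM) converted F6P (0.5 mM) and ATP (0.1 mM) for 45 min at room temperature. ADP product was read by luciferase luminescence.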
Potency is the fitted concentration of half-maximal effect.

activity, negative = inhibition, inactive:
COC(=O)CNC(=O)c1ccc2c(c1)S(=O)(=O)c1ccccc1C2=O -1.45%, Cc1ccc2c(=O)cc(C(=O)NCCc3ccc(S(N)(=O)=O)cc3)oc2c1C 1.41%, Cn1nc(C(F)(F)F)cc1-c1ccc(/C=C(\C#N)C(=O)c2cccc(C(F)(F)F)c2)s1 -2.17%, O=C(Nc1ccc(Cl)c(Cl)c1)N1CC=C(c2ccccc2)CC1 -23.1%, CC1(N2CCOCC2)CC2(O)C(=[N+]1[O-])CCc1nonc12 (stereo not drawn) 0.181%, CCOc1cc(CNn2c(C)nnc2SCC(=O)NC(C)(C)C)ccc1OCC(=O)NC(C)(C)C -0.0385%, CCCCN1C(=O)C(C)=C(C)C1OCCc1ccc(OC)c(OC)c1 (stereo not drawn) -0.0022%, C=CCn1cc(-c2cccc(C(F)(F)F)c2)cc(C#N)c1=O -1.02%, CCOC(=O)c1c(CNCc2ccccc2F)c2sc(C)cc2n1C -0.233%, CN(CC(=O)Nc1ccc(F)c(F)c1F)C(=O)C1CC(=O)N(C2CCCC2)C1 (stereo not drawn) 2.52%, CN[C@H](C(=O)NC[C@H]1O[C@@H](n2cnc3c(N)ncnc32)[C@H](O)[C@@H]1O)[C@@H](C)OCc1ccccc1 -2.64%, Cc1cccc(CCNS(=O)(=O)c2ccc(S(=O)(=O)NC3CCCC3)cc2)c1 0.864%, CCOc1ccc(Oc2nc(C)cc(OC)n2)nn1 -6.66%, Cc1cccc(NC(=S)NC23CN4CN(CN(C4)C2)C3)c1 -1.16%, COc1cccc(S(=O)(=O)NCc2ccc(C(=O)NCc3ccccn3)cc2)c1 -1.83%, O=C(COC(=O)c1cc[n+]([O-])cc1)Nc1ccc(Cl)c(C(F)(F)F)c1 -23.6%, O=C(CNC(=O)C1COc2ccccc2O1)N/N=C/c1cc(Br)c(O)c(Br)c1 (stereo not drawn) -4.63%, CC1CCC(NS(=O)(=O)c2ccc3c(c2)n(C)c(=O)c(=O)n3C)CC1 (stereo not drawn) 1.11%, O=C1CSc2ccc(C(=O)NCc3ccccn3)cc2N1 -9.69%, COCCNC(=O)COc1ccc(N(C)S(=O)(=O)c2ccc3ccccc3c2)cc1 1.54%, CCOC(=O)C1C(=O)C=C(c2ccc(OC)cc2)CC1c1ccco1 (stereo not drawn) 1.24%, CN(Cc1ccc(CNC[C@H]2O[C@@H](n3cnc4c(N)ncnc43)[C@H](O)[C@@H]2O)o1)S(C)(=O)=O 0%, Cc1ccc(C(=O)COC(=O)c2cccc(N3C(=O)c4c(C)nc5ccccc5c4C3=O)c2)cc1C -6.05%, O=c1oc2ccccc2c(CNc2ccccc2)c1[N+](=O)[O-] 1.56%, CCOc1ccc(/C=C/C(=O)N(CC)CC(=O)NCc2cccs2)cc1OC 0.107%, O=C(COC(=O)CCCN1C(=O)c2cccc3cccc(c23)C1=O)NC1CCS(=O)(=O)C1 (stereo not drawn) -7.52%, CN1C(CC(=O)Nc2ccc(Br)cc2)c2ccccc2CC1(C)C (stereo not drawn) 3.31%, OC(CNCC1CCCO1)Cn1c2ccc(Br)cc2c2cc(Br)ccc21 (stereo not drawn) -2.71%, CCOc1ccc(NC(=O)c2ccc(CSc3nnnn3C)cc2)cc1 -15.6%, Cc1nc2ccccc2c(=O)n1NC(=O)c1ccccc1 2.74%, Cc1cc(C(=O)Nc2c(C)nn(Cc3ccccc3)c2C)on1 3.52%, O=C(COC(=O)c1cccc(Cl)c1)Nc1ccc2[nH]c(=O)[nH]c2c1 -4.67%, O=C1CCN(Cc2ccccc2)CCN1[C@H](CSc1ccccc1)c1ccccc1 0.129%, Cc1cc(NS(=O)(=O)c2ccc(NC(=O)C(C)Oc3cccc(C)c3C)cc2)nc(C)n1 (stereo not drawn) -5.56%, Cc1cc([N+](=O)[O-])nn1Cc1ccc(F)cc1 -3.17%, Cc1ccc(C(C[N+](=O)[O-])c2c(C)cc3ccccn23)cc1 (stereo not drawn) -0.525%, COc1ccccc1NS(=O)(=O)N(C)C 0.142%, CCCCc1nnc(NC(=O)CS(=O)(=O)Cc2ccccc2)s1 4.44%, Nc1nc(Nc2ccccc2F)nc(NC2CCCCC2)c1[N+](=O)[O-] -7.16%, O=C(CNS(=O)(=O)c1ccc2ccccc2c1)Nc1ccc(F)c(F)c1F -1.12%, O=C1CSC(=S)N1c1ccc(O)cc1 -1.23%, NS(=O)(=O)c1ccc(CCNC(=S)Nc2ccc(S(N)(=O)=O)cc2)cc1 -9.91%, Cc1cccc(NS(=O)(=O)c2cc(Cl)ccc2Cl)n1 -0.981%, COc1ccc(C)cc1NC(=O)CCS(=O)(=O)c1cccc2nonc12 0.301%, CC(C)(C)OC(=O)C[C@@H]1C/C=C\C[C@@H](CC(=O)N[C@@H](CO)Cc2ccccc2)C(=O)N2CCC[C@H]2COC1=O -0.476%, CC(=O)c1nnn(-c2ccc(Cl)cc2C#N)c1C -1.18%, Cc1ccc(N2C(=O)C(CC(=O)Nc3cccc(F)c3)N(CCc3ccncc3)C2=O)cc1 (stereo not drawn) -1.36%, COc1cccc(N=c2oc3c(C)ncc(CO)c3cc2C(N)=O)c1 -0.59%, Cn1c2cc(B(O)O)sc2c2cnn(Cc3ccccc3F)c(=O)c21 -19.7%, CS(=O)(=O)N(CC(=O)N1CCOCC1)c1cccc(Cl)c1Cl -5.81%, Cc1ccc(C2CC(c3cccc(Br)c3)n3nc(N)nc3N2)cc1 (stereo not drawn) 5.14%, COc1ccccc1N(CC(=O)Nc1ccc(C)cc1Cl)S(=O)(=O)c1cccs1 0%

Potency, active:
Cn1sc(=O)c2cc(S(=O)(=O)NC3CC3)ccc21 15.1 µM, FC(F)(F)C1CCCN(c2nsc3ccccc23)C1 (stereo not drawn) 6.75 µM, O=c1[nH]c(=S)[nH]c2[nH]c(=S)[nH]c12 16.9 µM and 13.5 µM, O=C(Nc1ccncc1)c1ccc(Cl)c([N+](=O)[O-])c1 26.9 µM, O=c1ccc2c(-c3ccccc3S(=O)(=O)O)c3ccc(O)c(O)c3oc-2c1O 2.39 µM, Cc1cccc(NC(=S)Nc2ccc(Cl)c(Cl)c2)c1 10.7 µM
